Data from PubChem BioAssay AID2314 (National Center for Advancing Translational Sciences (NCATS), 2010).
In all, about 300,000 compounds went through this assay and about 37,000 (12%) were called active. Shown is part of a subset that was picked to be rich in actives. Unmarked numbers belong to inactive results. Rule as the data show it: active = max response mostly above about 13% (no sharp cut-off); inactive = mostly below about 14%.

Assay: Cycloheximide Counterscreen for Small Molecule Inhibitors of Shiga Toxin; also: read at 38.3 µM for the half of the compounds with a filed dose; 0% is about no effect
Conditions: cell reporter, cycloheximide protein synthesis inhibition counterscreen; hits give high values

SMILES | max response
COc1cc(CO)c(C2(CO)CCCC2)cc1OC | -4.97%
CN1c2ccc([N+](=O)[O-])cc2C(C)(C)C12C=Cc1cc(C(=O)O)ccc1O2 (stereo not given) | -2.71%
CCn1cc(C(=O)NCCO)c(=O)c2cc(F)c(N3CCN(C)CC3)cc21 | 1.78%
CSCCC(NC(=O)COc1ccccc1)C(=O)Nc1ccc(C)cc1 (stereo not given) | 4.05%
O=C(c1ccc[nH]c1=S)N1CCN(S(=O)(=O)c2ccc(Br)cc2Cl)CC1 | -2.01%
Cc1ccc(C)c(N2CCN(C(=O)Cn3ncn4cccc4c3=O)CC2)c1 | -1.35%
COCCCNC(=O)/C=C/c1ccc(OCc2c(F)cccc2Cl)cc1 | -7.84%
Cc1ccc(NC(=O)CN(C)Cc2ccc(F)cc2)c([N+](=O)[O-])c1 | 12.6% (active)
Cn1nnc2cc(C(=O)NCCC3=CCCCC3)ccc21 | 36.9% (active)
COC(=O)C1(C)CC1(c1ccccc1)c1ccccc1 (stereo not given) | -2.76%
NNC(=O)c1cccc(COCC(F)(F)C(F)F)c1 | 9.81%
Cc1ccc2[nH]cc(CCCN3C(=O)c4ccccc4C3=O)c2c1 | 10.1% (active)
CCOC(=O)c1c(C)[nH]c(C(=O)NCc2ccccc2OC)c1C | 17% (active)
Cc1ccc(-c2nc(SCC(=O)Nc3ccccc3OC(F)F)c3c(C)c(C(=O)O)sc3n2)cc1 | -2.74%
O=C(COc1ccccc1)NCCc1nc2ccccc2[nH]1 | -4.17%
CCn1c(SCC(=O)Nc2ccc3c(c2)OCCO3)nnc1-c1ccncc1 | 2.74%
C=CCn1c(SCc2c(C(=O)OC)sc(N)c2C(=O)OC)nnc1-c1ccc(Cl)cc1 | -1.63%
CCOCCCNc1c(CC)c(C)c(C#N)c2nc3ccccc3n12 | -2.64%
Cc1c(C(=O)NCC(c2ccco2)N2CCCC2)oc2ccc(Cl)cc12 (stereo not given) | 37.1% (active)
O=C(NC1CCCC1)C(c1ccco1)N(C(=O)c1csnn1)c1ccccc1 (stereo not given) | -5.09%

SMILES | max response
Cc1cccc(N=C2NC(=O)/C(=C/c3cn(C)c4ccccc34)S2)c1 | 3.29%
O=C(NCCc1ccccc1)c1ccc(NC2=NC3CS(=O)(=O)CC3S2)cc1 (stereo not given) | 3.38%
CN1CCN(c2ccc(NC(=O)c3ccc4c(c3)[nH]c(=O)n4Cc3ccc(F)cc3)cc2)CC1 | -2.44%
COc1ccccc1C(=O)Nc1ccc(OCc2nnc3c4ccccc4c(C)nn23)cc1 | 1.98%
COc1ccc(Nc2ccc([N+](=O)[O-])cn2)cn1 | -2.61%
Cc1ccc(NC(=O)C2CCCN2S(=O)(=O)c2cccc3cccnc23)c(C)c1 (stereo not given) | -1.86%
CCC(CC)C(=O)Nc1c2c(nn1-c1ccc(C)cc1)CS(=O)(=O)C2 | -1.32%
COCc1ccc(C(=O)N2CCc3c([nH]c4ccccc34)C2c2ccccn2)s1 (stereo not given) | -4.02%
COC(=O)[C@@H]1CCCN1C(=O)c1cc(COc2cccc3cccnc23)on1 | -3.11%
O=C(CSc1nnc(-c2c[nH]c3ccccc23)o1)c1ccccc1 | 8.16%
CC(=O)Nc1ccc(S(=O)(=O)NC2Cc3ccccc3C2)cc1 | -1.22%
COc1cc(NC(=O)CCS(=O)(=O)c2ccc3c(c2)oc(=O)n3C)cc(OC)c1 | -9.36%
COc1ccc(/C=N/n2nnnc2N)cc1OC | 1.75%
CN(C)c1nc(N)nc(CSc2nnnn2-c2cccc3ccccc23)n1 | -1%
CC1=NN(c2ccc(Cl)c(C(=O)O)c2)C(=O)/C1=C/c1ccc(-c2ccccc2[N+](=O)[O-])o1 | -3.39%
c1c2c(cc3sc(N4CCCCC4)nc13)OCCO2 | 25.6% (active)
CC(C)c1ccc(-c2nn[nH]n2)cc1 | 23% (active)
COc1ccc(CNc2nccs2)cc1 | 15.6% (active)
Cc1ccsc1C1C(C#N)=C(N)OC2=C1C(=O)CC(C)C2 (stereo not given) | -3.34%
O=C(NC1CCCC1)C(=O)c1c[nH]c2ccccc12 | 49.1% (active)

SMILES | max response
c1ccc2c(NC3C4CC5CC(C4)CC3C5)nc(N3CCOCC3)nc2c1 (stereo not given) | -3.82%
Cc1cc(C)c(C#N)c(Nc2cccc(Br)c2)n1 | 0.576%
CCc1ccc(-c2nnn(Cc3nc4ccccc4s3)n2)cc1 | 38.7% (active)
COc1cc(/C=N/NC(=O)c2ccoc2C)ccc1OCCN1CCCCC1 | 15.6%
COc1ccc(C2NC(=S)NC3=C2CCc2ccccc23)cc1OC (stereo not given) | 6.79%
CCOc1ncccc1C(=O)NCCc1ccc(OC)cc1 | -4.4%
O=C(c1cc(-c2ccncc2)nc2ccccc12)N1CCC2(CC1)OCCO2 | 2.43%
Cc1ccc(CN2CCNC(=O)C2CC(=O)NCc2csc(C(C)C)n2)cc1 (stereo not given) | -3.12%
O=C1CCCCC1C(=O)c1ccccc1 (stereo not given) | 12.6%
COc1cc(C(=O)NCc2ccc3c(c2)cc(C)n3C)cc(OC)c1OC | -6.41%
COc1ccc(N2CCN(C(=O)c3ccc4c(Cl)c5c(nc4c3)CCCC5)CC2)cc1 | -3.2%
CCC1Sc2ccc(S(=O)(=O)CCC(=O)NCc3cccs3)cc2NC1=O (stereo not given) | 15.6%
Cc1cnc(C(=O)N2CCCC(C(=O)c3ccc(C(F)(F)F)cc3)C2)cn1 (stereo not given) | -6.02%
CCC(=O)Nc1ccc(Nc2nc(Cl)nc(Nc3ccc(NC(=O)CC)cc3)n2)cc1 | -3.17%
CCCN1C2CCCC1CC(NC(=O)c1cccc(OC)c1)C2 (stereo not given) | 0.249%
CCCc1cc(=O)oc2c(C)c(OCC(=O)N3CCC(C(=O)O)CC3)ccc12 | -2.94%
Cc1nc2ccc(N3CCN(C)CC3)cc2nc1C | 40.7% (active)
O=C(NCCOc1cccnc1)c1ccc(OC2CCN(Cc3ccccn3)CC2)cc1 | 10.4%
CN(CC1CCCO1)S(=O)(=O)c1ccc(C(=O)Nc2ccc([N+](=O)[O-])cc2)cc1 (stereo not given) | -2.48%
CCOc1cc(CN2CCCC(CO)(Cc3ccc(F)cc3F)C2)ccc1OC (stereo not given) | -0.883%
